KDM5B inhibitor: KDM5B demethylase inhibition | Q9UGL1 | KDM5B demethylase, FDH-coupled NADH fluorescence (FDH is formaldehyde dehydrogenase) | Potency, µM (doses to about 57.7 µM), usual class: inhibitors | hit rate 2.6% among 220,000 | AID 1347165; note: nearly all actives have a fitted effect of over 70% in size
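Inhibition is measured as reduced NADH fluorescence generation from FDH coupling to formaldehyde release. Truncated KDM5BΔAP at 200 nM final acts on H3K4me3 peptide (12.5 µM in substrate mix) in pH 7.5 HEPES buffer with Tween-20, 30 min, room temperature.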
SNCA expr inh: inhibitors of alpha-synuclein (SNCA) gene expression | HEK-293 SNCA-luciferase knock-in, luminescence, 24 h | Potency, µM (series often up to 57.2 µM), actives largely listed as inhibitors | hit rate 0.17% among 140,000 | AID 1671194; note: nearly all actives have a fitted effect of over 45% in size
IP6K1 inh: inhibitors of human IP6K1; Q92551; AID 1645851; activity change, % (series mostly up to about 58 µM); IP6K1 kinase, ADP-Glo luminescence, 2 h; active compounds read low; hit rate 0.81% among 140,000; in the data active = activity change below about -25%
Target sequence (Q92551 whole entry, looked up): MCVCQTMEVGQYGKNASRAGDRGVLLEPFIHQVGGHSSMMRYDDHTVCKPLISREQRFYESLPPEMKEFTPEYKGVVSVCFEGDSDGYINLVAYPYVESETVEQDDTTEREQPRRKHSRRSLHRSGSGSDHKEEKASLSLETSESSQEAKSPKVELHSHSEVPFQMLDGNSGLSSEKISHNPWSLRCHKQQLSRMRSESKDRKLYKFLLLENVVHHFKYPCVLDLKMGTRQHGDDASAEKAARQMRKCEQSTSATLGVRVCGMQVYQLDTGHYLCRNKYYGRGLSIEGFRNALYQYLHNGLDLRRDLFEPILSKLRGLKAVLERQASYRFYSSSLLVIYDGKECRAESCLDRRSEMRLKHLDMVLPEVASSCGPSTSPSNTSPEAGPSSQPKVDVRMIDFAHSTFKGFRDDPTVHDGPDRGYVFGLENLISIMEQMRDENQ
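ADP-Glo luminescence measures ADP made by human IP6K1 during a 2 h RT reaction with ATP/IP6 (mix at 1.3 mM/130 uM); top library doses 57.5 and 19.1 uM final.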
SNCA viab count: counter-screen for SNCA expression inhibitors: cell viability | HEK-293-SNCA-luc viability, GF-AFC fluorescence, 24 h | Potency, µM (series often up to 57.1 µM), most hits filed as cytotoxic | hit rate 0.12% among 150,000 | AID 1671193; note: nearly all actives have a fitted effect of over 30% in size
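Cytotoxicity counterscreen: after 24 h compound treatment of genome-edited SNCA-luciferase HEK-293 cells, live-cell protease substrate GF-AFC read by fluorescence after 30 min; activity scaled between DMSO (0%) and medium-only (-100%), curves Hill-fitted.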
Large screens that a line does not name were inactive. An excerpt weighted towards active compounds, which were near 2.8% of everything screened. Unless noted, calls come from the whole dose curve; as a rule, active = well fitted curve in the direction sought with a large enough effect; inconclusive = small, poorly fitted or top-dose-only effect, or another doubt; inactive = no such curve, though single readings can be large; an effect the other way counts as inactive or inconclusive.

CCCc1noc(-c2ccn3c(CNC(=O)Cc4cccc(F)c4)nnc3c2)n1	KDM5B inhibitor 7.1µM
Cc1cccc(NC(=O)Nc2ccc(C)n(CC(=O)Nc3ccc(C)c(C)c3)c2=O)c1	none
c1cn(-c2ccc(OCC3CCCO3)cc2)c(-c2cc3n(n2)CCNC3)n1 (stereo unspecified)	KDM5B inhibitor inconclusive
CC(C)NC(=O)c1cc(-c2ccc(S(C)(=O)=O)cc2)c2cnn(C)c2n1	KDM5B inhibitor 89µM
COc1cccc(-c2ccnc3nc(CCc4ccccc4)nn23)c1	KDM5B inhibitor 20µM
CCc1cccc(NC(=O)Cn2c(N(C)Cc3ccccc3)nc(C)cc2=O)c1	KDM5B inhibitor 25µM, SNCA expr inh inconclusive
Cc1ccc(C(=O)N(CCCN)C(c2oc3cc(Cl)ccc3c(=O)c2Cc2ccccc2)C(C)C)cc1 (stereo unspecified)	SNCA viab count 30µM (no result: KDM5B inhibitor, SNCA expr inh)
COCCCNC(=O)c1ccc2c(c1)n(Cc1ccccc1)c(=O)c1ccnn12	KDM5B inhibitor inconclusive
Cc1nnc(-c2cc(N3CCN(c4ccccn4)CC3)ccn2)n1-c1ccccc1	none
O=C(c1cc(-c2cccc(C(F)(F)F)c2)c2cccn2n1)N1CCCC1	none (no result: KDM5B inhibitor)
CN(C)C(=O)c1ccc2c(c1)N(C)C(CC(=O)NC(C)(CO)CO)CO2 (stereo unspecified)	none
COc1ccc(-c2onc(C)c2C(=O)NCc2ccccc2C)cc1	KDM5B inhibitor inconclusive
O=C(Cc1ccc(F)cc1)NCc1nnc2cc(-c3nc(C4CC4)no3)ccn12	KDM5B inhibitor 28µM
O=c1cc(N2CCOCC2)oc2c(-c3ccncc3)nccc12	KDM5B inhibitor 35.5µM
CCC(O)c1cc2n(n1)CCN(C(=O)Cn1nc(C)c3ccccc3c1=O)C2 (stereo unspecified)	none
O=C1CCN(CC(O)COc2ccccc2)c2ccccc2CN1C1CC1 (stereo unspecified)	none (no result: KDM5B inhibitor, SNCA expr inh, SNCA viab count)
COc1cc(OC)cc(C(=O)N2CCC3(CC2)NC(=O)N(Cc2ccc(F)cc2)C3=O)c1	none
C[C@]12CCC(=O)C=C1[C@@H](O)C[C@@H]1[C@@H]2[C@@H](O)C[C@@]2(C)[C@H]1CC[C@]2(O)C(=O)CO	none (no result: KDM5B inhibitor, SNCA expr inh)
CCCCn1c(=O)c(C(=O)NCCc2ccc(Cl)cc2)nc2cccnc21	none (no result: KDM5B inhibitor)
CCOC(=O)CN1CCN(C(=O)CCc2cc3cc(OC)ccc3[nH]c2=O)CC1	KDM5B inhibitor 31.6µM, SNCA expr inh inconclusive, SNCA viab count inconclusive
COc1ccc2c(c1)C(C[C@H]1CN(C(=O)C3CC3)CC[C@H]1CC(=O)O)=NCC2	KDM5B inhibitor 40µM
C#CCNC(=O)c1nc(-c2ccc(Cl)cc2Cl)c2ccccn12	KDM5B inhibitor 89µM, SNCA expr inh inconclusive
O=C(Nc1ccc(N2CCOCC2)cc1)C1(CCO)CCN(c2ncccn2)C1 (stereo unspecified)	KDM5B inhibitor 22µM, SNCA expr inh inconclusive
CCc1ccc(N2CC(c3noc(-c4ccc(OC)c(F)c4)n3)CC2=O)cc1 (stereo unspecified)	KDM5B inhibitor 32µM
O=c1cc(N2CCOCC2)oc2c(N3CCN(c4ccccn4)CC3)nccc12	none
Cc1cnc(C(=O)N2CCCC(c3nc(C4CCOCC4)no3)C2)cn1 (stereo unspecified)	KDM5B inhibitor 32µM
CCc1ccc(N2CC(c3noc(-c4nccc5ccccc45)n3)CC2=O)cc1 (stereo unspecified)	KDM5B inhibitor 32µM
O=S(=O)(Nc1nc2ccccc2nc1Nc1ccc(F)cc1)c1cccc(Cl)c1	none (no result: SNCA expr inh, IP6K1 inh, SNCA viab count)
O=C(Cc1ccccc1F)N1CC(Oc2ccc(-c3noc(-c4cccnc4)n3)cc2)C1	KDM5B inhibitor inconclusive, SNCA expr inh inconclusive, SNCA viab count inconclusive
COC(=O)CNC(=O)c1nc(C(C)(C)C)c2ccccn12	KDM5B inhibitor 126µM
Cc1ccc(-c2nn(CC(=O)O)c(=O)c3ccccc23)cc1	none (no result: SNCA expr inh, IP6K1 inh, SNCA viab count)
O=C(NCC1CC1)c1ccnc(-c2nnc3ccc(Nc4ccccc4)nn23)c1	SNCA viab count inconclusive
Cc1nc2scc(CC(=O)NCC(C)C)n2c(=O)c1-c1cc(C)n(-c2ccc(F)cc2)n1	KDM5B inhibitor inconclusive
CC(=O)N1CCN(c2ccnc(-c3nnc(C)n3-c3ccccc3)c2)CC1	KDM5B inhibitor 35µM
Nc1cccc(C(=O)NCC2CCN(Cc3cc(F)cc(F)c3)C2)c1 (stereo unspecified)	KDM5B inhibitor 28µM
CCN1CCN(c2ccc(NC(=O)c3cccc(S(=O)(=O)NCc4ccco4)c3)cc2)CC1	none (no result: SNCA expr inh, IP6K1 inh, SNCA viab count)
Cc1noc(-c2ccc3c(c2)OCO3)c1C(=O)NCCSCc1ccccc1	KDM5B inhibitor 31.6µM
CN(C)CC(=O)Nc1ccc2n(c1=O)C[C@H]1C[C@@H]2CN(C(=O)c2ccc(-c3ccccc3)cc2)C1	none
Cc1ccc(NC(=O)C2CCCN(S(=O)(=O)c3ccccc3)CCC(=O)NCC2)cc1 (stereo unspecified)	none
COc1ccccc1CNC(=O)c1cc2c(N(C)Cc3ccccc3)nc(C)cn2n1	KDM5B inhibitor 14µM
CCc1nc2c(=O)n(CC(=O)NCc3cccc(Cl)c3)nc(C)c2s1	none
O=C(NCC1CC1)c1cccc(OC2CN(Cc3cccc(F)c3)C2)c1	none
Cc1c(-c2ccccc2)[nH]c2c(CNC(=O)CN3C(=O)CNC3=O)cc(Cl)cc12	KDM5B inhibitor inconclusive
O=Cc1ccc(-c2ccc(O)cc2)cc1	KDM5B inhibitor 14.1µM
O=C(NC1CCCC1)c1ccc(-c2ccc(N3CCSCC3)nc2)cc1	KDM5B inhibitor 28.2µM
Cc1nc(C)c(C(=O)N2CCC(N3CC4CC(C3)[C@H]3CCCC(=O)N3C4)CC2)s1 (stereo partly specified)	KDM5B inhibitor 16µM
O=C1c2cc(N3CCOCC3)nc(-c3ccccc3F)c2CN1CC1CC1	KDM5B inhibitor 39.8µM
Cn1cnc(-c2cc3nccc(Oc4ccc(NC(=S)NC(=O)Cc5ccccc5)cc4F)c3s2)c1	none (no result: KDM5B inhibitor)
CN(C)C[C@@H]1CN(c2ncccn2)C[C@H]1NC(=O)c1ccncn1	KDM5B inhibitor 31.6µM
COC1CCC12CCN(C(=O)NCc1ccc(C)cc1)CC2 (stereo unspecified)	none (no result: KDM5B inhibitor)
O=C(c1ccncc1)N1CCCN(Cc2cccnc2)c2ccccc21	none
Cc1ccc(CNC(=O)CCc2ccnc(N3CCCC3)c2)cc1	KDM5B inhibitor 31.6µM
COc1ccc(C2Cn3cnc(-c4nc(-c5ccc(OC)c(OC)c5)no4)c3CO2)cc1 (stereo unspecified)	none
Cc1nn(CC(=O)NCCCN2CCCCC2)c(=O)c2nc(-c3ccccc3)sc12	KDM5B inhibitor 32µM
O=C1c2cc(N3CCOCC3)nc(-c3ccc(F)cc3)c2CN1Cc1ccccc1	KDM5B inhibitor 35µM
C[S+](=O)([O-])N1CCC(Cn2ccc3c(N4CCOCC4)nc(-c4ccccc4F)cc32)CC1	KDM5B inhibitor inconclusive
O=c1c2ccccc2c(-c2cccs2)nn1CC(O)COCc1ccccc1 (stereo unspecified)	none (no result: SNCA expr inh, IP6K1 inh, SNCA viab count)
O=C(c1cccc(Cl)c1)N1Cc2ccccc2CC2(CCCN2Cc2ccncc2)C1 (stereo unspecified)	KDM5B inhibitor 50µM
COC(=O)[C@@H]1Cc2c([nH]c3ccccc23)[C@H]2C[C@@H](N3CCOCC3)C[C@@H](c3ccc(F)cc3)N21	KDM5B inhibitor 13µM
O=C(NC1CCN(c2cc(-c3ccc(Cl)cc3)[nH]n2)CC1)c1cccnc1	none
CC(Oc1ccc(Cl)c(Cl)c1)C(=O)NN (stereo unspecified)	none (no result: SNCA expr inh, IP6K1 inh, SNCA viab count)

High-throughput results from PubChem BioAssay.
